# Measured values as given in PubChem BioAssay (NCATS).
# Results filed as inconclusive are left out. Where a call stands in place of a potency, no number is given. Active and inactive are the calls of the source. Calls come from the whole dose curve; as a rule, active = well fitted cell-killing curve with a large enough effect; inconclusive = small, poorly fitted or top-dose-only effect, or effect the other way; inactive = flat fitted curve, though single readings scatter.
# Experiments:
# Test in all cases: Primary qHTS to identify gynecologic anti-cancer compounds using libraries of approved drugs and bioactive compounds (AID 1345084); note: nearly all actives have a fitted effect of over 55% in size
# C33A = conditions: Gynecologic cancer cell panel viability, ATPlite luminescence, 48 h; series mostly up to 57.5 µM
# How it was run: (§1)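 Luminescence from the ATPlite ATP-monitoring reagent indicates viable cell number; lower signal means cytotoxicity. Cells received compound 16 h after seeding and were exposed for 48 h across five concentrations.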
# CAOV3 = conditions: Gynecologic cancer cell panel viability, ATPlite luminescence, 48 h; series mostly up to 57.5 µM
# How it was run: as §1
# CASKI = conditions: Gynecologic cancer cell panel viability, ATPlite luminescence, 48 h; series mostly up to 57.5 µM
# How it was run: as §1
# Es-2 = conditions: Gynecologic cancer cell panel viability, ATPlite luminescence, 48 h; series mostly up to 57.5 µM
# How it was run: as §1
# HeLa = conditions: Gynecologic cancer cell panel viability, ATPlite luminescence, 48 h; series mostly up to 57.5 µM
# How it was run: as §1
# JEG-3 = conditions: Gynecologic cancer cell panel viability, ATPlite luminescence, 48 h; series mostly up to 57.5 µM
# How it was run: as §1
# Hek293T = conditions: Gynecologic cancer cell panel viability, ATPlite luminescence, 48 h, control line for the selectivity index; series mostly up to 57.5 µM
# How it was run: as §1
# OV90 = conditions: Gynecologic cancer cell panel viability, ATPlite luminescence, 48 h; series mostly up to 57.5 µM
# How it was run: as §1
# Potency is the fitted concentration of half-maximal effect.
Structure (SMILES),Potency (C33A),Potency (CAOV3),Potency (CASKI),Potency (Es-2),Potency (HeLa),Potency (JEG-3),Potency (Hek293T),Potency (OV90)
c1ccc(OCc2ccc(CCCN3CCOCC3)cc2)cc1,inactive,inactive,inactive,inactive,inactive,inactive,–,–
CCCCCCCCCCCCCCCCOP(=O)([O-])OCC[N+](C)(C)C,inactive,–,inactive,inactive,–,inactive,inactive,25.1 µM (active)
CCN1CCN(c2cc3c(cc2F)c(=O)c(C(=O)O)cn3C2CC2)CC1,inactive,–,inactive,inactive,inactive,inactive,inactive,inactive
CC(CCc1ccccc1)NCC(O)c1ccc(O)c(C(N)=O)c1 (centres undefined),inactive,–,inactive,inactive,inactive,inactive,inactive,inactive
Cc1c(C(N)=O)cc([N+](=O)[O-])cc1[N+](=O)[O-],inactive,inactive,inactive,inactive,inactive,inactive,inactive,inactive
c1ccc(-c2ccc(C(c3ccccc3)n3ccnc3)cc2)cc1 (centres undefined),inactive,–,inactive,inactive,inactive,inactive,–,inactive
Clc1ccc2c(c1)CCc1cccnc1C2=C1CCNCC1,inactive,–,–,inactive,inactive,inactive,inactive,–
CCOc1ccc(Cc2nccc3cc(OCC)c(OCC)cc23)cc1OCC,–,inactive,–,–,inactive,inactive,–,7.08 µM (active)
C#C[C@]1(OC(C)=O)CC[C@H]2[C@@H]3CCC4=C[C@@H](OC(C)=O)CC[C@@H]4[C@H]3CC[C@@]21C,inactive,inactive,inactive,inactive,–,inactive,inactive,inactive
O=c1[nH]c(=O)n([C@H]2C[C@H](O)[C@@H](CO)O2)cc1C(F)(F)F,–,–,–,–,inactive,inactive,inactive,inactive
CC(C)N=C(N)/N=C(\N)Nc1ccc(Cl)cc1,–,–,–,–,inactive,inactive,inactive,inactive
